Experimental data as given in PubChem BioAssay AID686922 (National Center for Advancing Translational Sciences (NCATS), 2013).
Inconclusive results are not listed. A number with no mark means an inactive call. The source made the active and inactive calls. The call rests on the fitted dose curve; in most records, active means well fitted inhibition curve with a large enough effect; inconclusive means small, poorly fitted or top-dose-only effect; inactive means no such curve, though single readings can be large or run the other way.

assay: qHTS screen for inhibitors of ELG1-dependent DNA repair in human embryonic kidney (HEK293T) cells expressing luciferase-tagged ELG1: MMS Viability Assay for probe SAR; settings: HEK293T ELG1-luc + MMS viability, CellTiter-Glo, 16 h; series mostly up to 46.1 µM; activity change, negative = lower viability: at the top concentration
Description: Cancer cells divide rapidly compared to normal cells in the body. During cell division, cancer cells need to duplicate their genome by DNA replication. The failure of genome duplication leads to cancer cells' death. Therefore, inhibitors of DNA replication could specifically kill cancer cells. Based on this concept, many chemotherapeutic agents were developed and have been used to treat cancer patients. However, there are a limited number of agents available in the clinical setting, and some of those that do exist have low efficacy and severe side effects. Therefore, if we can find the compounds that effectively block DNA replication either by directly damaging DNA or by inhibiting other cellular mechanisms, the options for cancer treatment will be broadened. With this in mind, we developed a quantitative high-throughput ELG1-luciferase reporter gene assay. Small molecules that specifically block ELG1 function in response to DNA damage can be identified by monitoring the suppression of luciferase activity. Since ELG1 defines a pathway for repairing DNA damage, agents blocking ELG1 function can be used to sensitize cancer cells to chemotherapeutic agents whose mechanism of action involves the induction of DNA damage. Cytotoxicity of the active compounds in the ELG1 qHTS assay with MMS stimulation (AID 493125) was assessed using the CellTiter-Glo Luminescent Cell Viability Assay kit (Promega, USA). CellTiter-Glo measures the intracellular ATP present in metabolically active cells using Ultra-Glo as the luciferase to detect ATP levels. In brief, the luciferase in the buffer catalyzes the oxidation of luciferin to oxyluciferin and light which is dependent on ATP. […] DMSO and wells with media alone were used as positive and negative controls, respectively. Inactivity to this assay is the desirable outcome. NIH Molecular Libraries Probe Production Network [MLPCN] NIH Chemical Genomics Center [NCGC] MLPCN Grant: R03 MH092164 Assay Provider: Kyungjae Myung, NHGRI, NIH
ELG1-luc HEK293T cells will be seeded in 1536-well plates at a density of 2,000 cells/well. Approximately 5 hours after plating, compounds will be added to the plate by pin tool transfer and MMS will be added by FRD dispenser (final concentration of MMS = 10 µM). 16 hours following the addition of the compounds, cell viability will be measured using CellTiter Glo.

Compound | activity change, negative = lower viability [%] | Potency
COc1ccc(-c2nc(Nc3ccc(F)c(F)c3)c3ccccc3n2)cc1 | -27.9 | –
Fc1cc(Nc2nc(-c3ccncc3)nc3ccccc23)ccc1-c1cc(F)c(F)c(F)c1 | 4.68 | –
Cc1cc(-c2nc(Nc3ccc(F)c(F)c3)c3ccccc3n2)cc(C)n1 | -8.79 | –
Fc1cc(Nc2nc(-c3ccncc3)nc3ccccc23)ccc1-c1ccncc1 | 2.69 | –
Fc1ccc(-c2ccc(Nc3nc(-c4ccncc4)nc4ccccc34)cc2F)c(Cl)c1 | – | 18.7 µM (active)
O=c1cc(-c2nc(Nc3ccc(F)c(F)c3)c3ccccc3n2)cc[nH]1 | 9.88 | –
Cc1cc(-c2nc(Nc3ccc(F)c(F)c3)c3ccccc3n2)ccn1 | 5.15 | –
COc1cc(Nc2nc(-c3ccncc3)nc3ccccc23)ccc1NS(C)(=O)=O | -4.62 | –
